Our source for the cell killing (% activity) values is PubChem BioAssay AID1443 (Sanford-Burnham Center for Chemical Genomics, 2008).

The campaign covered roughly 220,000 compounds. About 880 (0.4%) were called active. This is one part of a sample in which actives are shown more often than they occur. Values without a mark were called inactive.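 How the source made its calls: active means cell killing above 50% in the first pass at 4 µM, then a duplicate retest at 5 µM averaging 50% or more; inactive means the rest.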

This experiment can be described thus: compounds killing PPC-1 cancer cells with TRAIL present, primary screen, TRAIL potentiator project, ATPLite luminescence, uHTS (AID 1443).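 Further: plate controls were cells with TRAIL plus DMSO for no effect and medium-only wells lacking cells for full effect.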 The settings on record: PPC-1 cells + TRAIL, ATPLite viability luminescence, hits give high values; at 4 µM unless noted. (In general: In ATP-based viability assays light output follows the ATP content of the culture.)
For `CCN(CC(=O)Nc1ccc(S(=O)(=O)N2CCCC2)cc1)CC(=O)Nc1cccc(OC)c1`, the cell killing (% activity) is 6.9%.
For the compound `O=[N+]([O-])c1ccc(N2CCN(S(=O)(=O)c3ccccc3)CC2)cc1N1CCc2ccccc2C1`, the cell killing (% activity) is 8.9%.
As for `CCCCCCCNc1nc(Cl)nc(NCCO)n1`, the figure is 17.1%.
For the compound `COc1ccc(/C(C)=N/N2CCOCC2)c(O)c1`, the cell killing (% activity) is -10.1%.
The figure for `CN1C(=O)/C(=C/C=C2\SCCN2C)OC1=S` is 7.1%; for `O=c1oc(/C=C/c2ccccc2)nc2ccccc12` it is 53% [at 5 µM] (active).
As for `C=C(C)CNC(=S)Nc1ccc(S(=O)(=O)Nc2cnc3ccccc3n2)cc1`, the cell killing (% activity) is 12.5%.
The figure for `COc1ccc(C(=O)Nc2nncs2)c(OC)c1` is 21.1%.
As to `CCOc1cccc(/C=C/c2ccc3ccccc3n2)c1OC(C)=O`, the cell killing (% activity) was 49.3%.
As for `COC(C(=O)Nc1ccc(S(=O)(=O)Nc2ccc(C)c(C)c2)cc1)c1ccccc1` (stereo unspecified), the figure is 19.1%.
`CCCCCC(O)c1cccc(OCc2ccc3ccccc3n2)c1` (stereo unspecified): the cell killing (% activity) is 10.7%.
Take `CC1(C)N=C(c2ccccn2)C(C)(C)N1O`: the cell killing (% activity) is 22.7%.
Consider `Cc1nc2cc(NCc3cccs3)ccc2n1C`, for which the cell killing (% activity) is 1.5%.
The figure for `O=C(CCl)Nc1cccc(CP(=O)(c2ccccc2)c2ccccc2)c1` is -1.1%; for `COCCNc1nc(-c2ccccc2)nc2c1oc1ccccc12` it is 8.8%.
As for `CCOC(=O)c1c(C)[nH]c2c1-c1ccccc1C(=O)C2=O`, the figure is 96.5% [at 5 µM] (active); as for `CC(=O)c1cc(-c2ccccc2)n(CC(=O)NC2CCCCC2)c1C`, 6.9%.
As for `c1ccc(-c2nc(NCc3ccco3)c3ccccc3n2)cc1`, the figure is 6.1%; as for `O=C(O)COCC(=O)NCc1csc2ccc(Cl)cc12`, 6.2%; as for `O=c1c2ccccc2cnn1Cc1n[nH]c(=S)n1-c1ccccc1F`, 17.1%.
In the case of `N#CCc1ccc(OC(=O)c2cccnc2)cc1`, the cell killing (% activity) was 0.5%.
The figure for `Cc1nc(-c2ccc(Cl)cc2)sc1C(=O)NN` is 59.4% [at 5 µM] (active); for `NC(=O)COC(=O)/C=C/c1ccc2ccccc2n1` it is 14.6%; for `CCOc1ccc(/C=N/Nc2nncc(-c3ccccc3)n2)cc1OC` it is -7.3%.
`CCC(C)Cn1c(O)cc2nn(-c3nc4ccccc4s3)c(=O)c-2c1C` (stereo unspecified): the cell killing (% activity) is 56% [at 5 µM] (active).
For `O=C(/C=C\c1cn(-c2ccccc2)nc1-c1cccs1)N1CCOCC1`, the cell killing (% activity) is 5.8%.
In the case of `COC(=O)[C@H](CC(C)C)NC(=O)N1CCCCC1C` (stereo partly specified), the cell killing (% activity) is 8.6%.
For the compound `Cn1nccc1NC(=O)CC(CC(=O)O)c1ccccc1` (stereo unspecified), the cell killing (% activity) is 5.7%.
`c1ccc(-c2cn3cccnc3n2)cc1`: the cell killing (% activity) was 13.7%.
As for `O=C(CCN1C(=O)C2C3C=CC(C3)C2C1=O)Oc1ccc2ccccc2c1` (stereo unspecified), the figure is 9.1%; as for `COc1cccc(/C=N/NC(=O)c2[nH]nc3c2CCc2ccccc2-3)c1O`, 57.1% (active); as for `CC(c1ccccn1)N(CCN(C)C)C(=S)Nc1ccccc1F` (stereo unspecified), 20.3%.
As to `CC(C)c1ccc(NC(=S)NNc2ccc(Cl)c(C(=O)O)c2)cc1`, the cell killing (% activity) was -1.7%.
As for `COc1cc(SC)ccc1C(=O)NCCOc1ccccc1Cl`, the figure is 9.8%; as for `O=C(COC(=O)c1ccc(S(=O)(=O)Nc2ccccc2)cc1)NCC1CCCO1` (stereo unspecified), 14.7%; as for `COc1ccc(CCNCC(O)Cn2ccc3ccccc32)cc1OC` (stereo unspecified), -2.7%.
In the case of `Cc1cc(C2=NNC(=Nc3ccc(S(=O)(=O)N4CCOCC4)cc3)SC2)c(C)n1CC1CCCO1` (stereo unspecified), the cell killing (% activity) is 8.5%.
Regarding `Cc1cccc(C2c3[nH]c4ccccc4c3CCN2C(=O)c2cc(-c3cccn3C)n[nH]2)n1` (stereo unspecified), the cell killing (% activity) is -11.4%.
As for `CCOC(=O)c1sc(NC(=O)CSc2nc3c(c(=O)n2-c2ccccc2)SCC3)c(C(=O)OCC)c1C`, the figure is 5.5%; as for `CN1c2ccccc2-c2nc3ccccc3n2C1c1ccco1` (stereo unspecified), 12%; as for `O=S(=O)(NCC1CCCO1)c1cnc(Cl)c(Cl)c1` (stereo unspecified), -24.2%.
The figure for `COc1ccc(C2=Nc3cc(C)ccc3OC2)cc1` is 52.1% (active).
As for `COc1cc(OC)c2ccc(=O)oc2c1C(CCN1CCN(c2ccccc2)CC1)c1ccc2c(c1)OCO2` (stereo unspecified), the figure is -2.2%; as for `O=C(O)/C(=C/c1cccnc1)NC(=O)c1ccccc1`, 9%; as for `O=C(COC(=O)c1ccc(Cl)nc1)NCc1ccc2c(c1)OCO2`, -2.9%.
In the case of `O=C(O)/C=C/c1cn(-c2ccccc2)nc1-c1cccs1`, the cell killing (% activity) was 15.1%.
As for `Cc1ccc(-c2cc(C(=O)N/N=C/C=C/c3ccco3)c3ccccc3n2)cc1C`, the figure is 55.7% [at 5 µM] (active); as for `S=c1[nH]nc(-c2ccco2)n1/N=C/c1ccccc1`, 8%.
Consider `CNC(=O)NC(=O)C(OC(=O)c1cccc(S(=O)(=O)N2CCCCC2)c1)c1ccccc1` (stereo unspecified), for which the cell killing (% activity) is 8.9%.
As for `CC(C)n1cnc2c(Nc3cccc(Cl)c3)nc(N(CCO)CCCO)nc21`, the cell killing (% activity) was 8.8%.
On to `COc1ccc(CNC(=O)C(Cc2ccccc2)n2cccc2)cc1` (stereo unspecified), for which the cell killing (% activity) is -1.5%.
The figure for `COCc1nnc(NC(=O)c2ccc3c(c2)OCO3)s1` is 21.9%.
As for `CCOc1cc(NC(=O)c2ccccn2)c(OCC)cc1NC(=O)c1ccc(OC)cc1`, the figure is 6.2%; as for `Nc1ncc(-c2cc3ccccc3oc2=O)s1`, 11.4%; as for `O=C(O)c1ccc(N/N=C/c2cn(-c3ccccc3)nc2-c2cccs2)cc1`, 79% [at 5 µM] (active).
For `Nc1nc(NCC2CCCO2)nc(Nc2ccccc2F)c1[N+](=O)[O-]` (stereo unspecified), the cell killing (% activity) was 2.1%.
As for `COc1cc2c(cc1OC)C(=O)NCC(C)(C)O2`, the figure is 20.2%.
The figure for `O=C(N/N=C/C=C/c1ccco1)c1cccs1` is 24.4%.
The figure for `O=C(Cc1cccs1)N/N=C/c1ccc(OCc2ccccc2)cc1` is 20%; for `O=C1CSC(c2ccccc2)N1c1nc(-c2ccc(Cl)cc2Cl)cs1` (stereo unspecified) it is 27.7%; for `Cc1nonc1C(=O)N/N=C/c1ccc(O)cc1` it is -5.1%.
On to `Cc1ccc(C)n1NC(=O)c1ccc([N+](=O)[O-])cc1`, for which the cell killing (% activity) is 11.3%.
Consider `O=S(=O)(Nc1ccc(OC(F)(F)F)cc1)c1cccc2nonc12`, for which the cell killing (% activity) is 7.3%.
As for `O=c1oc2ccccc2cc1-c1cn(-c2ccccc2)c(=S)[nH]1`, the figure is 57.2% (active); as for `Cc1cc(C)nc(NC(=O)/C=C/c2ccc(Cl)cc2)n1`, -2.4%.
Regarding `Cc1cc(=O)oc2c(C(=O)c3ccccc3)c(OCC(N)=O)ccc12`, the cell killing (% activity) was 6.8%.
For `Cc1nc2cc3c(cc2s1)OCO3`, the cell killing (% activity) was 9%.
Consider `Cc1ccsc1/C=N/Nc1ccc(Cl)nn1`, for which the cell killing (% activity) is -6.9%.
On to `CC(=O)c1sc(NC(=O)c2cccc3ccccc23)nc1C`, for which the cell killing (% activity) was 32%.
As to `CC(C)CNC(=S)Nc1ccc(F)cc1`, the cell killing (% activity) is 31.5%.
On to `COc1ccc(C(=O)ON=C2c3ccccc3-c3ccccc32)cc1OC`, for which the cell killing (% activity) was 8.6%.
`COc1ccc(CCNC2=CC(=O)CC(C)(C)C2)cc1`: the cell killing (% activity) was 14.5%.
On to `COc1cccc(/C=C/c2ccc3ccccc3n2)c1OC(C)=O`, for which the cell killing (% activity) is 70.3% [at 5 µM] (active).
On to `COc1ccc(C2=NOC3(CC(=O)N(c4ccc(C)cc4)C3=O)C2)cc1` (stereo unspecified), for which the cell killing (% activity) was 12.3%.
As for `c1ccc(-c2noc(-c3cccs3)n2)nc1`, the figure is 31.1%; as for `Cc1cc(C)c2c(NC(=O)C3CC3)nn(C)c2n1`, 0.3%.
`CC(CNC(=O)c1ccc(N)cc1)NC(=O)c1ccc(N)cc1` (stereo unspecified): the cell killing (% activity) was 15.7%.
The figure for `COc1ccc(-c2nc(SCC(=O)N3CCOCC3)n[nH]2)cc1` is 4.4%; for `CCCCSc1nnc2c(n1)OC=Nc1ccccc1-2` it is 11.9%; for `COc1cc(SC)ccc1C(=O)Nc1cc(C)ccn1` it is 53.7% [at 5 µM] (active).
As to `S=c1[nH]nc(/C=C/c2ccccc2)o1`, the cell killing (% activity) was -2.3%.
As to `COCCn1c(C)cc(C2=NNC(=Nc3ccc(F)cc3)SC2)c1C`, the cell killing (% activity) is 12.3%.
As to `Cc1csc(SCC(=O)Nc2sccc2C#N)n1`, the cell killing (% activity) is 10.6%.
Regarding `CS(=O)(=O)Nc1cccc(-c2cn3ccccc3n2)c1`, the cell killing (% activity) is 4.6%.
The figure for `Cc1ccc(C(=O)N/C(=C\c2ccco2)C(=O)NC2CCS(=O)(=O)C2)cc1` (stereo unspecified) is 9.8%.
Regarding `NCCCC[C@@H]1NC(=O)[C@H](CCC(=O)O)NC(=O)c2cc([N+](=O)[O-])cc(I)c2NCC[C@@H](C(N)=O)NC1=O`, the cell killing (% activity) was -6.5%.
As for `CCN1CCC2(CC1)N=C(c1ccc(F)cc1)C(=S)N2C(=O)c1ccc(C)cc1`, the figure is 5.2%; as for `CCc1ccccc1NC(=O)CSc1nnc(-c2ccncc2)o1`, -4.8%.
The figure for `O=C(CCS(=O)(=O)c1ccccc1Cl)Nc1ccc(S(=O)(=O)Nc2ncccn2)cc1` is 1.8%; for `Cc1ccc(-c2cn3cc(C)ccc3n2)cc1` it is 86.4% [at 5 µM] (active).
As for `O=C(Nc1ccc(S(=O)(=O)Nc2nccs2)cc1)c1cccc(S(=O)(=O)N2CCOCC2)c1`, the figure is 10.1%; as for `CCOC(=O)c1cc(C)nc(S(C)(=O)=O)c1C#N`, 19.4%.
On to `Cc1cc(C)c(C)c(S(=O)(=O)N[C@@H](C)C(=O)OC(C)C(=O)NC(N)=O)c1C` (stereo partly specified), for which the cell killing (% activity) is 18.2%.
As for `COc1ccccc1N1CCN(C(=O)c2ccc(Cl)c(S(=O)(=O)N3CCCC3)c2)CC1`, the figure is 0.9%; as for `COc1ccc(C(=O)Nc2ccccc2C(=O)N/N=C/c2ccc(O)c(OC)c2)cc1`, 96.7% [at 5 µM] (active).
As for `CN(Cc1ccccc1)Cc1ccccc1F`, the figure is 10.6%.
